{"source": "PubChem BioAssay (Tox21)", "note": "Values without a mark were called inactive. Where a call stands in place of a potency, no number is given. Calls of active or inactive are those of the source. Calls come from the whole dose curve."}
{"biological_target": "Acetylcholinesterase (Homo sapiens) (UniProt P22303)", "sequence (P22303 whole entry, looked up)": "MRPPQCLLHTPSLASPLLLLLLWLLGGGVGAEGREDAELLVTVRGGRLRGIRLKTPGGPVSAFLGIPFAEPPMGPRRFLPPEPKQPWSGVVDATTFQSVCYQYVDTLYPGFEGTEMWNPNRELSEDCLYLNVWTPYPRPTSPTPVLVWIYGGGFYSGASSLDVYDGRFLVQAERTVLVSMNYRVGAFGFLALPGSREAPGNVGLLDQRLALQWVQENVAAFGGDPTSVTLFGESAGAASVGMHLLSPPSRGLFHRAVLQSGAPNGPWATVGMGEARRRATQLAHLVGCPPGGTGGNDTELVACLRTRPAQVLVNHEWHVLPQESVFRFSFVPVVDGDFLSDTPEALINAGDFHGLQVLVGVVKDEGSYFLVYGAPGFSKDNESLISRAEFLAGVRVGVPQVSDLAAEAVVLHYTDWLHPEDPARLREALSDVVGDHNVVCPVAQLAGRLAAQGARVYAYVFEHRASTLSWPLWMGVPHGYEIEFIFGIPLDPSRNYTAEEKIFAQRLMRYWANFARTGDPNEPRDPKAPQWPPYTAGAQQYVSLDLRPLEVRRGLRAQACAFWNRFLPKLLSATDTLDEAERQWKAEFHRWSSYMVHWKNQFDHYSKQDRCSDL", "experiment": "Acetylcholinesterase (AChE) small molecule antagonists: enzyme-based qHTS assay with human liver microsomes (AID 1347399); note: nearly all actives have a fitted effect of over 60% in size", "conditions": "Potency: qHTS inhibition; outcome: qHTS inhibition; series mostly up to 115 µM", "excerpt": "National Center for Advancing Translational Sciences [NCATS]\nDivision of Preclinical Innovation [DPI]\nU.S. Environmental Protection Agency [EPA]\nNational Institutes of Environmental Health Sciences [NIEHS]\nNational Toxicology Program [NTP]\nU.S. Food and Drug Administration [FDA]\nAcetylcholinesterase (AChE) is the primary cholinesterase in the body that hydrolyzes a key neurotransmitter, acetylcholine. Inhibition of AChE activity can lead to neurotoxicity. The known inhibitors include organophosphorous pesticides (OP), chemical warfare agents, drugs, and various phytochemicals. Some compounds like OP compounds may need metabolic activation to be active AChE inhibitors. The cytochrome P450 (CYP) superfamily in the human microsomes is responsible for the metabolism of various endogenous and exogenous compounds.\nAn enzyme-based assay with the recombinant human AChE, human liver microsomes and Amplite Colormetric acetylcholinesterase assay kit (AAT Bioquest, Sunnyvale, CA) was used to evaluate compounds in the Tox21 10K library that need metabolic activation for AChE inhibition. The assay uses 5, 5-dithiobis-(2-nitrobenzoic acid) (DTNB) to quantify the thiocholine produced from the hydrolysis of acetylthiocholine by AChE.\nTox21 Assay Protocol Summary:\nFor the enzyme-based AChE assay with microsomes addition, a mixture of human AChE (50 mU/mL) and human liver microsomes (0.25 mg/mL, final concentration) in 3 uL/well was dispensed into black, clear-bottom 1536-well plates using a Multidrop Combi dispenser (Thermo Scientific, MA). Then, 23 nL of compound or DMSO (vehicle control) was transferred into the assay plates by a Pintool Station (Wako Automation, CA). Following compound addition, 1 uL of NADPH (0.25 mg/mL, final concentration) was transferred to the assay plate by a Flying Reagent Dispenser (Beckman Coulter, CA). The plates were incubated for 30 min at 37 C and 5% CO2, followed by the addition of 4 uL of colorimetric detection cocktail solution (DTNB, acetylthiocholine) into each well using a Flying Reagent Dispenser (Beckman Coulter, CA) and then 10 min incubation at room temperature."}
{"smiles": "CC1=CC(C)(C)Nc2ccccc21", "Potency": "inactive"}
{"smiles": "CCOC(=O)CC(C(C)=O)C(C)=O", "Potency": "inactive"}
{"smiles": "F[Si-2](F)(F)(F)(F)F", "Potency": "inactive"}
{"smiles": "CCOCC(=O)O", "Potency": "inactive"}
{"smiles": "Cc1ccc(S(N)(=O)=O)cc1", "Potency": "inactive"}
{"smiles": "C1CCCC1", "Potency": "inactive"}
{"smiles": "O=C(O)Cc1ccccc1Oc1ccc(Cl)cc1Cl", "Potency": "inactive"}
{"smiles": "C=C(C)C(=O)OCC(CC)(COC(=O)C(=C)C)COC(=O)C(=C)C", "Potency": "inactive"}
{"smiles": "N[C@H](C(=O)O)c1ccc(O)cc1", "activity change, negative = inhibition": "-0.0013% [at 23.6 µM]"}
{"smiles": "CCC(C)COC(C)=O", "note": "(stereo not given)", "Potency": "inactive"}
{"smiles": "C=C[C@](C)(O)CC[C@@H]1[C@@]2(C)CCCC(C)(C)[C@@H]2CC[C@@]1(C)O", "Potency": "inactive"}
{"smiles": "C=CC(C)CCC=C(C)C", "note": "(stereo not given)", "Potency": "inactive"}
{"smiles": "Cc1ccccc1C(=O)N1CC/C(=N\\OS(=O)(=O)O)c2ccc(Cl)cc21", "Potency": "inactive"}
{"smiles": "O=C1OC(=O)c2c(Br)c(Br)c(Br)c(Br)c21", "Potency": "inactive"}
{"smiles": "O=C(O)CCC(=O)C(=O)O", "Potency": "inactive"}
{"smiles": "CCCCCCCCC/C=C/CC1CC(=O)OC1=O", "note": "(stereo not given)", "Potency": "inactive"}
{"smiles": "CC1=CC(=O)c2ccccc2C1=O", "Potency": "inactive"}
{"smiles": "C=C(C#N)C(=O)OCC", "Potency": "inactive"}
{"smiles": "NCCNCCN", "Potency": "inactive"}
{"smiles": "CCCCCCCC/C=C\\CCCCCCCC(=O)OC(CO)CO", "Potency": "inactive"}
{"smiles": "CCC(C)(CCC(C)C)C(=O)[O-].CCC(C)(CCC(C)C)C(=O)[O-].[Zn+2]", "note": "(stereo not given)", "Potency": "inactive"}
{"smiles": "CCN(CC#N)c1cccc(C)c1", "Potency": "inactive"}
{"smiles": "Cn1ccc2cc3c(cc21)CCN3C(=O)Nc1cccnc1", "activity change, negative = inhibition": "2.86% [at 23.6 µM]"}
{"smiles": "O=C1CCCCCCCCCCCC(=O)OCCO1", "Potency": "inactive"}
{"smiles": "Cc1ccccc1C(N)=O", "Potency": "inactive"}
{"smiles": "O=C(O)CCS", "Potency": "inactive"}
{"smiles": "C/C(=C(\\CCO)SS/C(CCO)=C(\\C)N(C=O)Cc1cnc(C)nc1N)N(C=O)Cc1cnc(C)nc1N", "Potency": "inactive"}
{"smiles": "CSc1nnc(C(C)(C)C)c(=O)[nH]1", "Potency": "inactive"}
{"smiles": "O=[N+]([O-])c1ccc(CO)cc1", "Potency": "inactive"}
{"smiles": "CCOC=C(C(=O)OCC)C(=O)OCC", "Potency": "inactive"}
{"smiles": "CCCCCC/C=C/C=O", "Potency": "inactive"}
{"smiles": "CC(Cl)COP(=O)(OCC(C)Cl)OCC(C)Cl", "note": "(stereo not given)", "Potency": "inactive"}
{"smiles": "F[B-](F)(F)F", "Potency": "inactive"}
{"smiles": "CCCCC/C(=C\\c1ccccc1)CO", "Potency": "inactive"}
{"smiles": "C[C@H]1COc2c(C3(N)CC3)c(F)cc3c(=O)c(C(=O)O)cn1c23", "Potency": "inactive"}
{"smiles": "CC(=O)C1C(=O)C=C(C)OC1=O", "note": "(stereo not given)", "Potency": "inactive"}
{"smiles": "CCCC(C)=O", "Potency": "inactive"}
{"smiles": "CCC(=O)OC", "Potency": "inactive"}
{"smiles": "O=C(O)CNc1ccccc1", "Potency": "inactive"}
{"smiles": "CC(=O)O[C@]1(C(C)=O)CC[C@H]2[C@@H]3C[C@H](C)C4=CC(=O)CC[C@]4(C)[C@H]3CC[C@@]21C", "Potency": "inactive"}
